Consider ten compounds from PubChem BioAssay (EPA / NIEHS).

In assay [1] the target is D(1A) dopamine receptor (Homo sapiens) (UniProt P21728). As to the kind of experiment: NVS_GPCR_hDRD1: NovaScreen (NVS) G Protein-Coupled Receptor Assay for human Dopamine Receptor D1 (DRD1) (AID 2283269). Summed up:
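Radioligand displacement binding on membranes/protein extracted from HEK293 expressing human D1, cell-free; read 1 h after dosing by filter-based scintillation counting. Primary screen in duplicate at 25 uM, actives followed up in concentration series; signal loss versus DMSO baseline.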

Assay [2] has as its target human Histamine 1 Receptor (H1), HRH1 (gene 3269) (UniProt P35367). The assay can be described thus: NVS_GPCR_hH1: NovaScreen (NVS) G Protein-Coupled Receptor Assay for human Histamine 1 Receptor (H1) (AID 2283268). The method, boiled down: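 Cell-free radioligand displacement at human H1 receptor, 1 h, filter scintillation counting; primary screen 25 uM in duplicate, hits in concentration series; loss of binding fitted vs DMSO.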

Assay [3] deals with Muscarinic acetylcholine receptor M2 (Homo sapiens) (UniProt P08172). As to the kind of experiment: NVS_GPCR_hM2: NovaScreen (NVS) G Protein-Coupled Receptor Assay for human Muscarinic, M2 Receptor (AID 2283273). The method, boiled down: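 Cell-free radioligand binding using membranes from CHO cells expressing the receptor; filter-based scintillation counting after 1 hour of compound exposure. Loss of specific binding relative to DMSO baseline; primary screen at 25 uM in duplicate, actives then run in concentration series.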
Sequence of Muscarinic acetylcholine receptor M2 (Homo sapiens) (P08172 whole entry, looked up): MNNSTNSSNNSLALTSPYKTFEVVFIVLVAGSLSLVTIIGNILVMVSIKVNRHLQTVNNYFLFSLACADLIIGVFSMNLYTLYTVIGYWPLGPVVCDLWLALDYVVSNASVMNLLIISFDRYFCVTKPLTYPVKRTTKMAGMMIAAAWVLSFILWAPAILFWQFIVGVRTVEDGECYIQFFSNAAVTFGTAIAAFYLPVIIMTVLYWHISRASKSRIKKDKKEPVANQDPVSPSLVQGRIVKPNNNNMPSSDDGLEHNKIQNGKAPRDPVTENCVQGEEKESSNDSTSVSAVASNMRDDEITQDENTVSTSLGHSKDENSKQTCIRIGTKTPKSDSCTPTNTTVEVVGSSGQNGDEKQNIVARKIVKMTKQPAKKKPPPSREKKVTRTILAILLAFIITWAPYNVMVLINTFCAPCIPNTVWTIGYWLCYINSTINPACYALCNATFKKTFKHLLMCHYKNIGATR

The target of assay [4] is Muscarinic acetylcholine receptor M1 (Homo sapiens) (UniProt P11229). As to the kind of experiment: NVS_GPCR_hM1: NovaScreen (NVS) G Protein-Coupled Receptor Assay for human Muscarinic, M1 Receptor (AID 2283270). The method, boiled down:
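Cell-free radioligand displacement using membrane protein extracted from CHO cells, read by filter-based scintillation counting 1 h after dosing. Loss of bound signal fitted versus DMSO; primary screen single concentration 25 uM in duplicate, actives followed by concentration series.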

The target of assay [5] is human Muscarinic, M4 Receptor, CHRM4 (gene 1132) (UniProt P08173). The assay can be described thus: NVS_GPCR_hM4: NovaScreen (NVS) G Protein-Coupled Receptor Assay for human Muscarinic, M4 Receptor (AID 2283274). Summed up: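 Cell-free radioligand displacement using CHO-derived human M4 receptor protein, 1 h after dosing; bound radioactivity by filtration and scintillation counting. Primary screen single 25 uM duplicate, actives followed in concentration series.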
Sequence of human Muscarinic, M4 Receptor, CHRM4 (gene 1132) (P08173 whole entry, looked up): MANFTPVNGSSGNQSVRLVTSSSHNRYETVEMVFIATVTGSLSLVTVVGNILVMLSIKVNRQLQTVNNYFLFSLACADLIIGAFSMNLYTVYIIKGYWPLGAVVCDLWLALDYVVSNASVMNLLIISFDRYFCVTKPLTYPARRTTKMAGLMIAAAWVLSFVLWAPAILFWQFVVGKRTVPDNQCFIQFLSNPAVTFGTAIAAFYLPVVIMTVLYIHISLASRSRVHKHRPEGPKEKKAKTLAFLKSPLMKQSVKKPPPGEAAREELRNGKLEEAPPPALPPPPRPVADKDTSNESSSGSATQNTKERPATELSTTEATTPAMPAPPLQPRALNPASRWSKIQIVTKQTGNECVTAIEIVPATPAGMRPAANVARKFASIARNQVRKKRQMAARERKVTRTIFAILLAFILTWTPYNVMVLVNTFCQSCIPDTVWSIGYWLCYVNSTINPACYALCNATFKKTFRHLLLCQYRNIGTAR

Assay [6] deals with Muscarinic acetylcholine receptor M5 (Homo sapiens) (UniProt P08912). The assay can be described thus: NVS_GPCR_hM5: NovaScreen (NVS) G Protein-Coupled Receptor Assay for human Muscarinic, M5 Receptor (AID 2283275). The method, boiled down:
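Radioligand displacement on CHO-derived membrane preparations, 1 h, filter-based scintillation counting. Single-concentration duplicate screen at 25 uM; hits (e.g. 30% inhibition) retested in singleton concentration-response up to 50 uM. Loss of binding fitted versus DMSO.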

In assay [7] the target is Neuropeptide Y receptor type 2 (Homo sapiens) (UniProt P49146). As to the kind of experiment: NVS_GPCR_hNPY2: NovaScreen (NVS) G Protein-Coupled Receptor Assay for human Neuropeptide Receptor Y2 (NPY2) (AID 2283277). The method, boiled down: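 Radioligand binding on membranes extracted from SK-N-MC cells, cell-free, read 1 h after dosing by filter-based scintillation counting. Loss of signal vs DMSO. Primary screen in duplicate at 25 uM; actives followed up in concentration-response up to 50 uM.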
Sequence of Neuropeptide Y receptor type 2 (Homo sapiens) (P49146 whole entry, looked up): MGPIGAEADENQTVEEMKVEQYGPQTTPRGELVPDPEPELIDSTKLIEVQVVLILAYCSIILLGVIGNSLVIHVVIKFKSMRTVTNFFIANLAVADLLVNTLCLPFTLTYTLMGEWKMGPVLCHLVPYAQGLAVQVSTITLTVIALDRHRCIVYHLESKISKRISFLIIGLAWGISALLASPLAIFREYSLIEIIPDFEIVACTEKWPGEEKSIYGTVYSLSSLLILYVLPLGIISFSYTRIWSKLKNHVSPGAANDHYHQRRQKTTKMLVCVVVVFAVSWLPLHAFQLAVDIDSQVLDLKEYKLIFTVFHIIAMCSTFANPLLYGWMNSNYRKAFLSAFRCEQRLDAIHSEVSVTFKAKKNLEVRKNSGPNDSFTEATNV

Assay [8] concerns the target human Leukotriene B4 Receptor 1 (LTB4-BLT1), LTB4R (gene 1241) (UniProt Q15722). As to the kind of experiment: NVS_GPCR_hLTB4_BLT1: NovaScreen (NVS) G Protein-Coupled Receptor Assay for human Leukotriene B4 Receptor 1 (LTB4-BLT1) (AID 2283271). The method, boiled down:
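Radioligand displacement binding on receptor extracted from human neutrophils, cell-free, 1 h after dosing; filter-based scintillation counting. Primary screen in duplicate at 25 uM, actives retested in concentration-response up to 50 uM; loss of signal versus DMSO.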

The target of assay [9] is Muscarinic acetylcholine receptor M3 (Homo sapiens) (UniProt P20309). As to the kind of experiment: NVS_GPCR_hM3: NovaScreen (NVS) G Protein-Coupled Receptor Assay for human Muscarinic, M3 Receptor (AID 2283272). Summed up: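 Radioligand displacement binding on human M3 receptor in CHO-derived membranes, 1 h incubation, filter-based scintillation counting. Primary screen in duplicate at 25 uM; actives followed up in concentration series; loss of signal versus DMSO.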
Sequence of Muscarinic acetylcholine receptor M3 (Homo sapiens) (P20309 whole entry, looked up): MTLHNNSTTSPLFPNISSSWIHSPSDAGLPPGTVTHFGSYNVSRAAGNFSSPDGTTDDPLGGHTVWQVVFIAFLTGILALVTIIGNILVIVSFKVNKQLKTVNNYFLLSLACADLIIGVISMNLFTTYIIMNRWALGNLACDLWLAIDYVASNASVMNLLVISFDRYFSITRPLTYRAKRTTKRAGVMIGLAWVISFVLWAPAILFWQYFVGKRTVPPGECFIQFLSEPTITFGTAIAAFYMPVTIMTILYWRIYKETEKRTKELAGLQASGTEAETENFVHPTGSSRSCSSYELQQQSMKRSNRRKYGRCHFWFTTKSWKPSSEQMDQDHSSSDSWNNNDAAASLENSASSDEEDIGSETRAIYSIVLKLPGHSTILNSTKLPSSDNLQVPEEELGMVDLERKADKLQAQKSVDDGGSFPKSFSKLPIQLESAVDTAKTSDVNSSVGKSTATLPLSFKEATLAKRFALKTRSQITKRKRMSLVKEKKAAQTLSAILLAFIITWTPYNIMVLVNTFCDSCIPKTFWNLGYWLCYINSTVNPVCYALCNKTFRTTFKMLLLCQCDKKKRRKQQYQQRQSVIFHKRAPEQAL

In assay [10] the target is human Neuropeptide Receptor Y1 (NPY1), NPY1R (gene 4886) (UniProt P25929). As to the kind of experiment: NVS_GPCR_hNPY1: NovaScreen (NVS) G Protein-Coupled Receptor Assay for human Neuropeptide Receptor Y1 (NPY1) (AID 2283276). The method, boiled down: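 Cell-free radioligand binding using receptor extracted from SK-N-MC cells, 1 h incubation, filter-based scintillation counting. Primary screen single concentration 25 uM in duplicate; actives followed in concentration series. Loss of bound signal scored versus DMSO.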
Sequence of human Neuropeptide Receptor Y1 (NPY1), NPY1R (gene 4886) (P25929 whole entry, looked up): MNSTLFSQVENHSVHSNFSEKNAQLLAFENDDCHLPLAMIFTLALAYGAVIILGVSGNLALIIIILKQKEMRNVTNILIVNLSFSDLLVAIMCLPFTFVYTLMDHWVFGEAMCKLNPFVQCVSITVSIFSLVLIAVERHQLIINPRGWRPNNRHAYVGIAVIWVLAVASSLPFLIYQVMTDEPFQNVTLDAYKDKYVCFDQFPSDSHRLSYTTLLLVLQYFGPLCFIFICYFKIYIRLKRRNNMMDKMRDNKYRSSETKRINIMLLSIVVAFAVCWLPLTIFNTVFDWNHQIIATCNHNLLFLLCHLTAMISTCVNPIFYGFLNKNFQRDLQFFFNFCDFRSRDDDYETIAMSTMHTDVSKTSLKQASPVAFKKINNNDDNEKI

Inconclusive results are not listed. Calls of active or inactive are those of the source. The calls were made as follows: active = hit-call score of the fitted dose curve at least 0.9, where 1 is the maximum; inconclusive = response in the unintended direction; inactive = score below 0.9.

Sequence of D(1A) dopamine receptor (Homo sapiens) (P21728 whole entry, looked up): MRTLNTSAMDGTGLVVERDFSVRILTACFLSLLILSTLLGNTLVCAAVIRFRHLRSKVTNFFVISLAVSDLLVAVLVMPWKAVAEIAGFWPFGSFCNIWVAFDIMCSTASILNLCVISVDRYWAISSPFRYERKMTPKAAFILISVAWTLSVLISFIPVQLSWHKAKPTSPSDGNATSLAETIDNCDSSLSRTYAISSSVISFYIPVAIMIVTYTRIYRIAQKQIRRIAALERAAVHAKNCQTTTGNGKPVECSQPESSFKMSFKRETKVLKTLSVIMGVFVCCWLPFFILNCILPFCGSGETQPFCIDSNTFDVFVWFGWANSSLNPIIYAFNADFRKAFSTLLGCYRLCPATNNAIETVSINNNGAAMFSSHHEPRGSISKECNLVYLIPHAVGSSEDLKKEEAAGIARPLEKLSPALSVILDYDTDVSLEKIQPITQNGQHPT
Sequence of Muscarinic acetylcholine receptor M5 (Homo sapiens) (P08912 whole entry, looked up): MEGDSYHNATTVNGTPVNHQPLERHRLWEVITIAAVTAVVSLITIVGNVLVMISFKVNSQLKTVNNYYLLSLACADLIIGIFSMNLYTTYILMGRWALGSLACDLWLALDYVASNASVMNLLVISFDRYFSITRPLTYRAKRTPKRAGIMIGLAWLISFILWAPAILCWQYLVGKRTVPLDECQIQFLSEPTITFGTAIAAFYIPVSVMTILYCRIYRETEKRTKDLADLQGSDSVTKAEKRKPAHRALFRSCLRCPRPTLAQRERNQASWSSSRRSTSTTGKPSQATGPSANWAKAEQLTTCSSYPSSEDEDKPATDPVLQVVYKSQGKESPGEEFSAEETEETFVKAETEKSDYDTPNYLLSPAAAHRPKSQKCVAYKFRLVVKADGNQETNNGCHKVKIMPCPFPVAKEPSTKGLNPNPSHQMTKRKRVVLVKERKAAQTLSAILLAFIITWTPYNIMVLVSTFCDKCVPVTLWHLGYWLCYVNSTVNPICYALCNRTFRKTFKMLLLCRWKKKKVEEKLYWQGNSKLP
Sequence of human Leukotriene B4 Receptor 1 (LTB4-BLT1), LTB4R (gene 1241) (Q15722 whole entry, looked up): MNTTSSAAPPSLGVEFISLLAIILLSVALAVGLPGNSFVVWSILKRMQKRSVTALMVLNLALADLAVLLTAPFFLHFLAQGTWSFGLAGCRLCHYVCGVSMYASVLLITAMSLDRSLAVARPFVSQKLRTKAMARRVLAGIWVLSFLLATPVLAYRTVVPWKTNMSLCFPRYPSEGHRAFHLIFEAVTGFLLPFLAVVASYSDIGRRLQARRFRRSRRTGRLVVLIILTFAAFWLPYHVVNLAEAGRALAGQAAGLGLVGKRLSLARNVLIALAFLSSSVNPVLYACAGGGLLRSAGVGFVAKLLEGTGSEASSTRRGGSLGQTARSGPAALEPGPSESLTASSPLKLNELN
Sequence of human Histamine 1 Receptor (H1), HRH1 (gene 3269) (P35367 whole entry, looked up): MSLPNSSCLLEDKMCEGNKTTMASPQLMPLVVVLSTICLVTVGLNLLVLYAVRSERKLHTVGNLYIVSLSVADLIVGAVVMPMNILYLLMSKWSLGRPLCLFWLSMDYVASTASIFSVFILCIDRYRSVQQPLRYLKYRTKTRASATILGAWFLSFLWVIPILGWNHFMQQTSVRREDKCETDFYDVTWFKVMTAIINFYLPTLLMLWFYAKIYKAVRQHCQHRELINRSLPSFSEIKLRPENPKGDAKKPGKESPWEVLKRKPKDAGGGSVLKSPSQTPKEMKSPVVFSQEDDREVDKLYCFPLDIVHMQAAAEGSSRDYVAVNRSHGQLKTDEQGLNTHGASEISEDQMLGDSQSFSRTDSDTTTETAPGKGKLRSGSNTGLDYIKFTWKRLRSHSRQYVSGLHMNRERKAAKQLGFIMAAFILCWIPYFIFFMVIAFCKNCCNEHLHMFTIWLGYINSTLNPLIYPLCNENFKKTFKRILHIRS
Sequence of Muscarinic acetylcholine receptor M1 (Homo sapiens) (P11229 whole entry, looked up): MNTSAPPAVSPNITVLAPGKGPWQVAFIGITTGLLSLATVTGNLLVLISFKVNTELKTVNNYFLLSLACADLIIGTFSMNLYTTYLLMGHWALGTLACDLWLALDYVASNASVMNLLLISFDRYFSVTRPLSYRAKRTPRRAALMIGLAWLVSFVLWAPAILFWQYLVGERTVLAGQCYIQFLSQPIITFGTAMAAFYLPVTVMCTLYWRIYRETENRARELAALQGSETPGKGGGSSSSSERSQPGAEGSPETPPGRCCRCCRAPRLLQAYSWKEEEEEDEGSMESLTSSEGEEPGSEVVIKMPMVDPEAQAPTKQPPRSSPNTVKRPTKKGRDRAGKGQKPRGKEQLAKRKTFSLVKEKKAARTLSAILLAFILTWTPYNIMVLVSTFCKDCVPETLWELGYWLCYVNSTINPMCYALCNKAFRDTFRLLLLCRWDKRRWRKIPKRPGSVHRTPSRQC

As to `O=C(O)C(F)(F)C(F)(F)C(F)(F)C(F)(F)C(F)(F)C(F)(F)C(F)(F)C(F)(F)C(F)(F)F`, the AC50 in [1] was 16.8 µM (active).

Regarding `Cc1cc(-c2ccc(N)c(C)c2)ccc1N`, the call in [2] was inactive.

`O=C(N[C@H]1CN2CCC1CC2)c1cc2ccoc2cn1`: the AC50 in assay [3] is 25 µM (active).

As to `Oc1ccc(C(c2ccc(O)cc2)(C(F)(F)F)C(F)(F)F)cc1`, the AC50 in [1] was 2.86 µM (active); in assay [4] it was 37 µM (active); in [5], 32.5 µM (active); in [6] it was 18.4 µM (active). For the same compound, the compound was called inactive in [3].

As for `O=S(=O)(O)C(F)(F)C(F)(F)C(F)(F)C(F)(F)C(F)(F)C(F)(F)F`, the compound was classed as inactive in assay [7].

Regarding `Cc1cccc(C)c1N`, the call in assay [8] was inactive.

`CC(C)(c1ccccc1)c1ccc(O)cc1`: in assay [1], the AC50 is 25 µM (active). In addition, the compound was classed as inactive in assay [8] and in [6].

For `CCC(=O)O[C@H]1CC[C@H]2[C@@H]3CCC4=CC(=O)CC[C@]4(C)[C@H]3CC[C@]12C`, the compound was classed as inactive in assay [3]. Moreover, the AC50 in assay [5] was 2.04 µM (active).

On to `CCC(C)(c1ccc(O)cc1)c1ccc(O)cc1`, for which, in [1], the AC50 was 11.3 µM (active).

In the case of `CCCCCCCCCC[N+](C)(C)CCCCCCCCCC`, the AC50 in [2] is 6.19 µM (active); in assay [1], 2.6 µM (active); in assay [4], 7.03 µM (active); in [9], 3.37 µM (active); in [3], 6.18 µM (active); in [5], 3.56 µM (active). In addition, the AC50 is 2.39 µM (active) in assay [6], 7.12 µM (active) in assay [10] and 11.6 µM (active) in assay [7].

Broadly, the AC50 is the concentration at which the activity in the assay is half-maximal.
